Source: PubChem BioAssay (Tox21)
Several values for one entry are separate records, joined by “and”; a condition that tells them apart may be missing. Identical values can stand only once. Inconclusive results are not listed. The source holds several records for some structures; these can differ, active in one and inactive in another. Activity calls are given as the source filed them. Unless noted, calls follow the shape of the dose curve; as a rule, active = well fitted curve in the direction sought with a large enough effect in the repeat runs; inconclusive = weak or mixed curves; inactive = no such curve, though single readings can be large; an effect the other way counts as inactive or inconclusive.

Legend:
[1] = qHTS assay to identify small molecule antagonists of the thyroid receptor (TR) signaling pathway - cell viability counter screen (AID 743064); also: nearly all actives have a fitted effect of over 50% in size; also: potency is read from the fitted curve at half-maximal effect
In short: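 Same-well viability check: GH3.TRE-Luc cells stimulated with 1 nM T3 alongside test compound for 23.5 h, followed by CellTiter-Fluor fluorescence.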

[2] = qHTS assay to identify small molecule antagonists of the thyroid receptor (TR) signaling pathway (AID 743065); also: nearly all actives have a fitted effect of over 55% in size; also: potency is read from the fitted curve at half-maximal effect
In short: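 GH3.TRE-Luc rat pituitary cells (two TREs driving luciferase) were dosed with compound, then stimulated with 1 nM T3 (final) for 23.5 h at 37 C. ONE-Glo luminescence was the read-out, with CellTiter-Fluor fluorescence as the cytotoxicity counter-screen.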

[3] = test system: thyroid hormone receptor (rat, GH3 cells); test: qHTS assay to identify small molecule agonists of the thyroid receptor (TR) signaling pathway (AID 743066; calls by dose curve; also: potency is read from the fitted curve at half-maximal effect)
[4] = qHTS assay to identify small molecule antagonists of the estrogen receptor alpha (ER-alpha) signaling pathway - cell viability counter screen (AID 743074; calls by dose curve;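 also: HEK293 cells carrying ER-alpha-UAS-bla reporter stimulated with 17beta-estradiol; nearly all actives have a fitted effect of over 45% in size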; also: potency is read from the fitted curve at half-maximal effect)
[5] = molecular target: Estrogen receptor (Homo sapiens) (UniProt P03372); test: qHTS assay to identify small molecule agonists of the estrogen receptor alpha (ER-alpha) signaling pathway (AID 743075; calls by dose curve;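 also: HEK293 GripTite cells with ER-alpha and UAS-driven beta-lactamase reporter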)
[6] = qHTS assay to identify small molecule antagonists of the estrogen receptor alpha (ER-alpha) signaling pathway using the BG1 cell line (AID 743080; calls by dose curve;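 also: BG1 cells stimulated with 17beta-estradiol alongside compound; series mostly up to about 70 µM; nearly all actives have a fitted effect of over 25% in size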)
In short: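 After 5 days in phenol-red-free 10% charcoal-stripped FBS medium, BG1-Luc-4E2 cells were seeded, left 24 h at 37 C, co-treated with compounds and 17beta-estradiol for 21.5 h, then assayed for viability and luciferase.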

[7] = qHTS assay to identify small molecule antagonists of the estrogen receptor alpha (ER-alpha) signaling pathway using the BG1 cell line - cell viability counter screen (AID 743081);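 also: compound given together with 17beta-estradiol as the ER stimulus; nearly all actives have a fitted effect of over 45% in size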; also: potency is read from the fitted curve at half-maximal effect
Aromatase (Homo sapiens) = Aromatase (Homo sapiens) (UniProt P11511); test: qHTS assay to identify aromatase inhibitors (AID 743083); also: nearly all actives have a fitted effect of over 55% in size; also: potency is read from the fitted curve at half-maximal effect
[8] = qHTS assay to identify aromatase inhibitors - cell viability counter screen (AID 743084);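 also: cells stimulated with testosterone during compound exposure; nearly all actives have a fitted effect of over 55% in size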; also: potency is read from the fitted curve at half-maximal effect
[9] = molecular target: Aryl hydrocarbon receptor (Homo sapiens) (UniProt P35869); test: qHTS assay to identify small molecule that activate the aryl hydrocarbon receptor (AhR) signaling pathway (AID 743085); also: nearly all actives have a fitted effect of over 15% in size; also: potency is read from the fitted curve at half-maximal effect;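 as to activation: HG2L7.5c1 human HepG2 liver cells with stably integrated DRE-driven firefly reporter; series mostly up to about 70 µM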
In short: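 Reporter assay in engineered HepG2 line HG2L7.5c1, whose plasmid carries twenty dioxin responsive elements upstream of firefly luciferase. Treatment lasted 24 h at 37C; ONE-Glo luminescence gauged induction.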

[10] = qHTS assay to identify small molecule that activate the aryl hydrocarbon receptor (AhR) signaling pathway - cell viability counter screen (AID 743086); also: nearly all actives have a fitted effect of over 45% in size; also: potency is read from the fitted curve at half-maximal effect
In short: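 HepG2-AhR-luc (HG2L7.5c1) cells, 4000/well, treated 24 h at 37 C with compound; viability measured as CellTiter-Fluor fluorescence after 30 min in the same wells as the luciferase read.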

[11] = qHTS assay to identify small molecule antagonists of the peroxisome proliferator-activated receptor gamma (PPARg) signaling pathway - cell viability counter screen (AID 743194); settings: Potency: co-treated with 50 nM rosiglitazone; also: nearly all actives have a fitted effect of over 55% in size; also: potency is read from the fitted curve at half-maximal effect
In short: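 Cytotoxicity counter screen in PPARg-bla HEK293H cells, same wells as reporter assay. Compounds plus 50 nM rosiglitazone (final) for 17 h at 37 C, then viability read by CellTiter-Glo luminescence.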

[12] = qHTS assay for small molecule agonists of the antioxidant response element (ARE) signaling pathway - cell viability counter screen (AID 743203; calls by dose curve; also: nearly all actives have a fitted effect of over 55% in size; also: potency is read from the fitted curve at half-maximal effect)
In short: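 Compounds in DMSO were pinned onto ARE-bla HepG2 cells plated 5 hrs earlier at 2,000 cells/well. Sixteen hours later at 37C/5% CO2, CellTiter-Glo was added and luminescence measured after 30 min at room temperature.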

[13] = qHTS assay for small molecule activators of the heat shock response signaling pathway - cell viability counter screen (AID 743209); also: nearly all actives have a fitted effect of over 50% in size; also: potency is read from the fitted curve at half-maximal effect
In short: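 Counter screen for cytotoxicity in HeLa HSE-bla reporter cells. Treatment was 5 h at 37 C; viability was detected by luminescent ATP assay (CellTiter-Glo) in the same wells as the beta-lactamase read.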

[14] = molecular target: Peroxisome proliferator-activated receptor gamma (Homo sapiens) (UniProt P37231); test: qHTS assay to identify small molecule agonists of the peroxisome proliferator-activated receptor gamma (PPARg) signaling pathway (AID 743094; active = well fitted activation curve with a large enough effect in the signal ratio in the repeat runs, not every such curve was filed as active; the % refers to the signal ratio)
In short: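 Following 5 h plating at 37C, PPARg-bla HEK293H cells receive compound or DMSO for 17 h; fluorescence intensity is recorded after LiveBLAzer B/G loading for 1 h at room temperature.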

[15] = molecular target: Peroxisome proliferator-activated receptor gamma (Homo sapiens) (UniProt P37231); test: qHTS assay to identify small molecule antagonists of the peroxisome proliferator-activated receptor gamma (PPARg) signaling pathway (AID 743191; calls by dose curve; also: series mostly up to about 63 µM; nearly all actives have a fitted effect of over 30% in size)
In short: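 GeneBLAzer PPARg UAS-bla HEK293H cells, 5 h post-plating, exposed to compounds 17 h at 37C. LiveBLAzer B/G FRET substrate added for 1 h at room temperature; beta-lactamase reporter read by fluorescence intensity.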

[16] = qHTS assay for small molecule agonists of the antioxidant response element (ARE) signaling pathway (AID 743202; active = well fitted activation curve with a large enough effect in the signal ratio in the repeat runs, not every such curve was filed as active; the % refers to the signal ratio; also: potency is read from the fitted curve at half-maximal effect)
In short: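 ARE-bla HepG2 cells (beta-lactamase reporter under the antioxidant response element), plated 5 hours, then exposed to compounds 16 hours at 37 C. LiveBLAzer B/G FRET substrate added for 2 hours at room temperature; fluorescence intensity read.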

[17] = qHTS assay for small molecule activators of the heat shock response signaling pathway (AID 743210; active = well fitted activation curve with a large enough effect in the signal ratio in the repeat runs, with a control signal flat, not every such curve was filed as active; the % refers to the signal ratio; also: potency is read from the fitted curve at half-maximal effect; as to activation: series mostly up to about 63 µM)
In short: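 HSE-bla HeLa cells (beta-lactamase reporter under heat shock response elements), plated overnight, then exposed to compounds 5 h at 37 C; LiveBLAzer B/G FRET substrate added, 2.5 h at room temperature, fluorescence intensity read.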

[18] = molecular target: Estrogen receptor (Homo sapiens) (UniProt P03372); test: qHTS assay to identify small molecule agonists of the estrogen receptor alpha (ER-alpha) signaling pathway using the BG1 cell line (AID 743079); also: potency is read from the fitted curve at half-maximal effect; nearly all actives have a fitted effect of over 20% in size

Measured: Potency

Aromatase (Homo sapiens), sequence (P11511 whole entry, looked up): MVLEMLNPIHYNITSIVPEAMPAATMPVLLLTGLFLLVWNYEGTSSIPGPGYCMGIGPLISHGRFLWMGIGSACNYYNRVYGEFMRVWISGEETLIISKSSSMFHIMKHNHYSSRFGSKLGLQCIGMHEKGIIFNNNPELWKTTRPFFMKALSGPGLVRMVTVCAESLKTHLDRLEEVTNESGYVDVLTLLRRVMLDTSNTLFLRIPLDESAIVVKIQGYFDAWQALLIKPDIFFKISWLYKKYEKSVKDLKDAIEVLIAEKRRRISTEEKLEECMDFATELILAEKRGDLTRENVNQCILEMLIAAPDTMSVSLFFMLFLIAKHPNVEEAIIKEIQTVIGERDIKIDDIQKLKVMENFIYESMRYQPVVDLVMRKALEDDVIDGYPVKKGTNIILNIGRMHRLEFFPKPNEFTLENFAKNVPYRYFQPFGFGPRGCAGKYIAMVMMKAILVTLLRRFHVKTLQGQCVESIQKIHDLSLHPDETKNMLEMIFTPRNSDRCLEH
Estrogen receptor (Homo sapiens), sequence (P03372 whole entry, looked up): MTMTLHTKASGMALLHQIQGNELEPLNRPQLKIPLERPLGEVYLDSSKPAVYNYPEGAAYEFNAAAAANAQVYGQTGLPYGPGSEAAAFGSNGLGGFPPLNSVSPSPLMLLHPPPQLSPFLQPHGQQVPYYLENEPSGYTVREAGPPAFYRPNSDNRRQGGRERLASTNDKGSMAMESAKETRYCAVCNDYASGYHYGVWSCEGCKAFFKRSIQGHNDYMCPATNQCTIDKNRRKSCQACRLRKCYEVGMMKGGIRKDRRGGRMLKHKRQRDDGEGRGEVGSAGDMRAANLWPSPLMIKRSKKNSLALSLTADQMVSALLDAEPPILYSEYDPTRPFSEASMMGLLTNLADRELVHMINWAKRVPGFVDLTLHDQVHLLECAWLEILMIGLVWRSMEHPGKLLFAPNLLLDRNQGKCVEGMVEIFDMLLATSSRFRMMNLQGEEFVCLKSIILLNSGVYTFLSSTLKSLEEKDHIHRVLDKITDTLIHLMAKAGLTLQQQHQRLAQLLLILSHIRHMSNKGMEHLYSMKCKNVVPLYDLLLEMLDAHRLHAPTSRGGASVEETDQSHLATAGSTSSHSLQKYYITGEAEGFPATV
Peroxisome proliferator-activated receptor gamma (Homo sapiens), sequence (P37231 whole entry, looked up): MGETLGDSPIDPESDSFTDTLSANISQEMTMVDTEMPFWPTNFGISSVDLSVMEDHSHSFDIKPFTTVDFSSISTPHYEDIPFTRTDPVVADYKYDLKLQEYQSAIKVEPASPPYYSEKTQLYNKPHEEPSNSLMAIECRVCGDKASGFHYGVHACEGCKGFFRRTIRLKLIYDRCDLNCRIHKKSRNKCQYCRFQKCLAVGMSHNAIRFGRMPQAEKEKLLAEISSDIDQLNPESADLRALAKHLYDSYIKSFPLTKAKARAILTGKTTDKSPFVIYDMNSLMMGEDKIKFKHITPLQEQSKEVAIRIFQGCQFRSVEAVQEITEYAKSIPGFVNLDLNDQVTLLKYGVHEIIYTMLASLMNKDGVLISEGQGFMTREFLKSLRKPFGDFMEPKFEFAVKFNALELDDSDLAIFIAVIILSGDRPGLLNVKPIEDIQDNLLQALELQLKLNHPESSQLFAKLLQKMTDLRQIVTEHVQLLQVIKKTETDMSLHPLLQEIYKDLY
Aryl hydrocarbon receptor (Homo sapiens), sequence (P35869 whole entry, looked up): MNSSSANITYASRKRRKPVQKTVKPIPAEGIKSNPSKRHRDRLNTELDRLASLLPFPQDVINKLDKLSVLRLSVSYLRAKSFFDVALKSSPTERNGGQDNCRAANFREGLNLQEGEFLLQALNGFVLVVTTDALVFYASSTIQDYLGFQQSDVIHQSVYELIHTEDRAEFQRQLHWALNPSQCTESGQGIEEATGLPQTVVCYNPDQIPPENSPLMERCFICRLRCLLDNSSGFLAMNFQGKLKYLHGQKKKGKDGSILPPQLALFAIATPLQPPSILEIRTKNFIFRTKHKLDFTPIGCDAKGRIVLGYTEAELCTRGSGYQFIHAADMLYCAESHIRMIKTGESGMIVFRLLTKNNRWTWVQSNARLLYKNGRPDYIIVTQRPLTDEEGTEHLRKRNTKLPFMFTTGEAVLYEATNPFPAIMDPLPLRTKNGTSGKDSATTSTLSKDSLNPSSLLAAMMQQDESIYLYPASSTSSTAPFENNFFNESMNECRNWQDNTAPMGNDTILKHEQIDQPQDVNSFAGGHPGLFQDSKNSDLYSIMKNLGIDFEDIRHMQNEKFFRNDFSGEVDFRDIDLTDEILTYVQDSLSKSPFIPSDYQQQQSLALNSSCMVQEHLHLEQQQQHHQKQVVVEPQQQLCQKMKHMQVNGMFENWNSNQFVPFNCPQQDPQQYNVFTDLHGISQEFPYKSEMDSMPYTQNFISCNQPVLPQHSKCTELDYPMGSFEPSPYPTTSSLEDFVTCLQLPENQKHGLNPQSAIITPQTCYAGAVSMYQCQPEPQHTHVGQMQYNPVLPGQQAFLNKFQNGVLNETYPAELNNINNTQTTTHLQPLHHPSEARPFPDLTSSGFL

CCCCCCCCCCCC[N+](C)(C)CCOc1ccccc1
active: [1] 13.3 µM and 9.69 µM | [2] 10.6 µM and 9.69 µM | [4] 19 µM and 17.4 µM | Aromatase (Homo sapiens) 21.1 µM and 19.3 µM | [8] 26.6 µM and 27.3 µM | [10] 68.6 µM | [11] 21.9 µM and 13.3 µM | [12] 30.6 µM and 29.8 µM | [13] 34.7 µM
inactive: [3] | [5] | [6] | [7] | [9]

Cc1cnc(C2=NC(C)(C(C)C)C(=O)N2)c(C(=O)O)c1 (stereo unspecified)
not listed: [18]
inactive: all other assays above

CN(C)c1ccc(N=O)cc1
inactive: [4] | [5]
inactive and 54.5 µM (active): [12]
active: [1] 3.87 µM and 9.69 µM | [2] 5.46 µM and 12.2 µM | [3] 13.7 µM | [18] 12.2 µM | Aromatase (Homo sapiens) 9.72 µM and 21.7 µM | [8] 6.13 µM and 15.4 µM | [9] 21.8 µM and 21.7 µM | [10] 61.3 µM and 68.6 µM | [11] 49.1 µM and 34.7 µM | [13] 3.9 µM and 5.49 µM

O=C(N[C@H]1CN2CCC1CC2)c1ccc2c(c1)OCCO2
not listed: [5] | [6] | [18]
inactive: all other assays above

Cc1ccc(N)c(C)c1
not listed: [5] | [6] | [18]
inactive: all other assays above

C=CCSSCC=C
not listed: [5] | [6] | [11] | [16] | [18]
inactive: all other assays above

CCCCOC(=O)CCC(=O)OCCCC
not listed: [5] | [6] | [16] | [18]
inactive: all other assays above

CC[N+]1(C)CCCC(OC(=O)C(O)(c2ccccc2)c2ccccc2)C1 (stereo unspecified)
not listed: [5] | [6] | [15] | [18]
inactive: all other assays above

OCCCl
not listed: [5] | [6] | [18]
inactive: all other assays above

OC[P+](CO)(CO)CO
61.8 µM (active) and inactive: [8]
active: [16] 12.3 µM and 8.63 µM
not listed: [5] | [15] | [18]
inactive: all other assays above

c1ccc2sc(SNC3CCCCC3)nc2c1
active: [9] 23.7 µM and 34 µM and 30.6 µM | [17] 13.3 µM
not listed: [15] | [16] | [18]
inactive: all other assays above

N#CC1(N=NC2(C#N)CCCCC2)CCCCC1
not listed: [5] | [6] | [16] | [18]
inactive: all other assays above

COC1CC(=C(c2cccs2)c2cccs2)C[N+](C)(C)C1 (stereo unspecified)
not listed: [16] | [18]
inactive: all other assays above

CC(C)(C)CC(C)(C)c1ccc(O)cc1
inactive: [7] | [11]
30.6 µM (active) and inactive: [12]
active: [1] 23.7 µM and 25 µM | [2] 26.6 µM and 21.7 µM | [4] 43.6 µM | [13] 54.9 µM and 29.8 µM
inactive and 30.6 µM (active): [8]

CC(C)(C)OOC(C)(C)CCC(C)(C)OOC(C)(C)C
not listed: [5] | [6] | Aromatase (Homo sapiens) | [8] | [9] | [14] | [15] | [18]
inactive: all other assays above

[Cl-].[Cl-].[Hg+2]
inactive: [9]
54.2 µM (active) and inactive: [7]
active: [1] 1.33 µM and 1.36 µM and 243 nM | [2] 841 nM and 1.21 µM and 193 nM | [4] 24.4 µM | Aromatase (Homo sapiens) 13.3 µM and 1.36 µM and 15.4 µM | [8] 10.6 µM and 1.08 µM and 12.2 µM | [10] 6.08 µM and 54.5 µM | [11] 21.8 µM and 21.9 µM | [12] 19.2 µM and 12.2 µM | [13] 3.87 µM and 30.9 µM
